Test results as given in PubChem BioAssay AID1851 (National Center for Advancing Translational Sciences (NCATS), 2009).
Screen size: about 16,000 compounds; about 5,100 (32%) were called active. Roughly 25% stayed inconclusive and do not appear here. Some of the results follow. A number with no mark means an inactive call. Calls follow the shape of the dose curve; as a rule, active = well fitted curve in the direction sought with a large enough effect; inconclusive = small, poorly fitted or top-dose-only effect, or effect the other way; inactive = no such curve, though single readings can be large or run the other way.

Molecular target: Cytochrome P450 3A4 (Homo sapiens) (UniProt P08684)
Experiment: Cytochrome panel assay with activity outcomes
Conditions: recombinant CYP, pro-luciferin dealkylation, luminescence, p450-cyp3a4; series mostly up to 57.1 µM
Method: The P450 gene superfamily is involved in the metabolism and clearance of xenobiotics. This assay used various human CYP P450 isozymes to measure the dealkylation of various pro-luciferin substrates to luciferin. The luciferin is then measured by luminescence after the addition of a luciferase detection reagent. Pro-luciferin substrate concentration in the assay was equal to its KM for its CYP P450 isozyme. Inhibitors and some substrates limit the production of luciferin, and decrease measured luminescence.
NCGC Assay Protocol Summary:
1, Reagent, 2 uL, Isozyme and Pro-Luciferin
2, Library compounds, 23 nl, 40 uM to 0.24 nM dilution series
3, Controls, 23 nl, Isozyme specific inhibitor
4, Reagent, 2 uL, NADPH regeneration solution
5, Incubation time, 60 min, Isozyme specific temperature
6, Reagent, 4ul, Detection reagent
7, Incubation time, 20 min, Isozyme specific temperature
8, Detection, 1 sec, ViewLux luminescent read
The luciferase-based P450-GloTM Screening Systems were obtained from Promega (Madison, WI) for CYP 1A2 (V9770), CYP 2C9 (V9790), CYP2 C19 (V9880), CYP 2D6 (V9890), and CYP 3A4 Luciferin-PPXE (V9910) and were adapted for 1,536-well microplates and an automated protocol. The control compounds furafylline for 1A2 (F124), sulfaphenazole for CYP 2C9 (S0758), ketoconazole for CYP 2C19 (K1003), quinidine for 2D6 (Q3625), and ketoconazole for 3A4 (K1003) were purchased from Sigma Aldrich (St. Louis, MO). Recombinant P450 enzymes were obtained from baculovirus constructs expressed in insect cells (BD/Gentest).
Medium-binding white solid Kalypsys plates used. Mixtures kept on ice. 1A2: 10 nM 1A2, 100 uM Luc-ME, 100 mM KPO4; 2C9: 10 nM 2C9, 100 uM Luc-H, 25 mM KPO4; 2C19: 5 nM 2C19, 10 uM Luc-H EGE, 50 mM KPO4; 2D6: 5 nM 2D6, 30 uM Luc-ME EGE, 100 mM KPO4; 3A4: 10 nM, 25 uM Luc-PPXE. All amounts are reflected in their final concentration, working concentration is 2x.
NADPH regeneration solution: 1.3 mM NADP+, 3.3 mM glucose-6-phosphate, 3.3 mM MgCl2, 0.4 U/mL glucose-6-phosphate dehydrogenase for all isozymes, 200 mM KPO4 for 3A4. Mixture prepared at RT but kept on ice during automated run.
RT incubation in auxilliary plate hotel for 1A2, 2D6, and 3A4; 37C for 2C9 and 2C19.
Keywords: P450, CYP1A2, CYP2C19, CYP2C9, CYP2D6, CYP3A4, Luciferase, MLSMR, MLSCN, NIH Roadmap, qHTS, NCGC
% is scaled to controls: 0 for no effect and ±100 for the full control effect.

Chain of Cytochrome P450 3A4 (Homo sapiens) (P08684 whole entry, looked up): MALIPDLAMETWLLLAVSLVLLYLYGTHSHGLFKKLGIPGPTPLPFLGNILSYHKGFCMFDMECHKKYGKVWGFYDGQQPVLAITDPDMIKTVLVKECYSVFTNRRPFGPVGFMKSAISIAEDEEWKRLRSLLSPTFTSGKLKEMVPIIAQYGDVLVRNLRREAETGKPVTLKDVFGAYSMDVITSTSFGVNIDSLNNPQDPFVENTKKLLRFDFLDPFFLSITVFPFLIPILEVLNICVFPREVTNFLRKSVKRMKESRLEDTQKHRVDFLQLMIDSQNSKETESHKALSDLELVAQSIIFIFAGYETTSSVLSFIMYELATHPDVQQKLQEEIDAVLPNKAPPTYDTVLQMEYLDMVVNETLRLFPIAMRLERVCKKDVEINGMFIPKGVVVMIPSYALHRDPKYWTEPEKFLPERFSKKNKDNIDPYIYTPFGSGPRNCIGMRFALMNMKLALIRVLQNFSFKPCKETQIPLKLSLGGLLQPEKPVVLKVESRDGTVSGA

| Structure (SMILES) | AC50 | activity, negative = inhibition |
| --- | --- | --- |
| Cc1n[nH]c(C)c1S(=O)(=O)N1CCC(C(=O)O)CC1 | – | 3.15% [at 11.4 µM] |
| O=C(O)CCc1ccc(-c2ccccc2)[nH]1 | – | -13.2% [at 11.4 µM] |
| O=C(CN1CCN(S(=O)(=O)c2ccc(F)cc2)CC1)Nc1ccc2c(c1)OCO2 | 2 µM (active) | – |
| Cc1nc2cc(NC(=O)CSc3nc4c(C)cccc4cc3C#N)ccc2s1 | 2.82 µM (active) | – |
| O=C1c2ccc3c4c(ccc(c24)C(=O)N1c1ccc2ccccc2c1)CC3 | inactive | – |
| CCOC(=O)Cc1csc(NC(=O)c2ccc(Cl)nc2)n1 | 14.1 µM (active) | – |
| CCCCCC(=O)O[C@H](CC(=O)O)C[N+](C)(C)C | inactive | – |
| CS(=O)(=O)Nc1cccc(-c2ccc3ncnc(NCCN4CCOCC4)c3c2)c1 | 15.8 µM (active) | – |
| O=C(O)[C@H]([C@H]1NCCS1)N1Cc2ccccc2C1 | – | -4.44% [at 11.4 µM] |
| COc1ccc(C(C(=O)NC2CCCCC2)N(C(=O)CCCC(=O)Nc2ccccn2)c2ccc3c(c2)OCCO3)cc1 (configuration not stated) | 1.26 µM (active) | – |
| O=C(Nc1ccccc1)c1cc(-n2cnnc2)ccc1Cl | inactive | – |
| O=C(Nc1ccc2c(c1)OCCO2)C1CCN(C(=O)c2ccccc2)CC1 | inactive | – |
| CS/C(N)=N/N=C/c1ccc([N+](=O)[O-])cc1 | inactive | – |
| Cc1noc(C)c1COc1ccc(C(=O)NCC2CCCO2)cc1 (configuration not stated) | inactive | – |
| Cc1ccc(/C=N/n2c(-c3cccs3)n[nH]c2=S)cc1 | 11.2 µM (active) | – |
| CCOC(=O)C(=Cc1ccc(F)cc1)C(=O)OCC | inactive | – |
| Clc1ccc(COc2ccccn2)cc1Cl | – | -7.19% [at 2.29 µM] |
| CN(Cc1cccc2ccccc12)Cc1cccc2ccccc12 | – | -53.9% [at 11.4 µM] |
| Cc1nn(Cc2c(F)c(F)c(F)c(F)c2F)c(C)c1NC(=O)c1cccc(COc2ccc(Cl)cc2)c1 | – | -20.6% [at 2.29 µM] |
| CC(C)c1cc(CN(C)C)c(O)c(C(C)(C)C)c1 | – | -5.68% [at 11.4 µM] |
| CCS(=O)(=O)N1CCC[C@H]2CN3CCc4cc(OC)ccc4[C@@H]3C[C@@H]21 | 5.01 µM (active) | – |
| COc1cc(C(=O)NC(=S)Nc2ccc3oc(=O)ccc3c2)cc(OC)c1OC | 4.47 µM (active) | – |
| COc1ccc(NC(=O)N2CCC3(CC2)CCN(C(=O)c2ccco2)CC3)cc1 | inactive | – |

| Structure (SMILES) | AC50 | activity, negative = inhibition |
| --- | --- | --- |
| O=C(O)/C=C\C(=O)Nc1ccc2c(c1)C(=O)c1cc(F)ccc1-2 | 3.16 µM (active) | – |
| CCC(C(=O)c1ccccc1)N(C(=O)c1ccccc1Cl)N1C(=O)C2C3C=CC(C3)C2C1=O (configuration not stated) | 0.891 µM (active) | – |
| N[C@@H](Cc1nn[nH]n1)C(=O)O | – | -2.7% [at 11.4 µM] |
| O=C(O)/C=C\C(=O)Nc1ncn[nH]1 | – | -3.91% [at 11.4 µM] |
| CCOC(=O)c1cc(CC)sc1NC(=O)c1cc(OCC)c(OCC)c(OCC)c1 | 22.4 µM (active) | – |
| O=C(NCC1COc2ccccc2O1)C1CCN(S(=O)(=O)c2cccc3nsnc23)CC1 (configuration not stated) | 20 µM (active) | – |
| COCCCNC(=O)Cn1nc(-c2ccccc2OC)ccc1=O | inactive | – |
| Cc1ccc(S(=O)(=O)N(CC(=O)N2CCN(c3ccc(F)cc3)CC2)C2CCCCC2)cc1 | 1 µM (active) | – |
| COc1ccc(N(CC(=O)Nc2cccc(C)c2)S(=O)(=O)c2c(C)n[nH]c2C)cc1 | 3.16 µM (active) | – |
| Cn1nc(C(F)(F)F)c(/C=N/OC(=O)c2ccccc2Cl)c1SCc1ccc(Cl)cc1 | 7.08 µM (active) | – |
| COC(=O)C/C=C\[C@@H](C)[C@@H](/C=N\OC[C@@H](O)COCc1ccco1)NS(=O)(=O)c1ccc(C)cc1 | 3.16 µM (active) | – |
| COc1ccccc1C(c1nnnn1C(C)(C)C)N1CCCc2ccccc21 (configuration not stated) | 10 µM (active) | – |
| CC(=O)Nc1ccc(S(=O)(=O)NC(CC(=O)NCCC2=CCCCC2)C(C)C)cc1 (configuration not stated) | 15.8 µM (active) | – |
| COc1cnc(NS(=O)(=O)c2ccc(N)cc2)nc1 | – | -28.2% [at 25.6 µM] |
| Cc1ccc2nc(NC(=O)COC(=O)c3ccc(Br)o3)sc2c1 | 15.8 µM (active) | – |
| O=C(NC1CCCC1)c1cccnc1N1CCCCCC1 | 14.1 µM (active) | – |
| C[C@@H]1CCC[C@H](C)N1 | inactive | – |
| CC(=O)N1c2c(cc(Br)cc2S(=O)(=O)NCC2COc3ccccc3O2)CC1C (configuration not stated) | 7.94 µM (active) | – |
| COc1ccccc1-c1nccc(NCc2cccnc2)n1 | 2.51 µM (active) | – |
| CC[C@@]1(O)C(=O)OCc2c1cc1n(c2=O)Cc2cc3c(CN(C)C)c(O)ccc3nc2-1 | – | -2.47% [at 11.4 µM] |
| COc1cccc(-c2cncnc2NCCc2cnc[nH]2)c1 | 0.631 µM (active) | – |
| Cc1cccc(-n2ncc3c(Nc4c(C)n(C)n(-c5ccccc5)c4=O)ncnc32)c1 | inactive | – |
| Cc1ccc(-c2ccc(/C=N/N3C(=O)C4C5C=CC(C6CC56)C4C3=O)o2)c([N+](=O)[O-])c1 (configuration not stated) | 2.24 µM (active) | – |

| Structure (SMILES) | AC50 | activity, negative = inhibition |
| --- | --- | --- |
| CC(C)(C)n1nc(-c2ccc(Cl)cc2)c2c(N)ncnc21 | inactive | – |
| COc1cccc(Nc2ncc3nc(-c4ccccc4)c(=O)n(Cc4cccs4)c3n2)c1 | inactive | – |
| O=C(COC(=O)c1cnccn1)NCc1ccccc1 | – | -20.5% [at 11.4 µM] |
| COc1ccccc1C/C(N)=N/OC(=O)c1ccc(C)c([N+](=O)[O-])c1 | 10 µM (active) | – |
| COc1cccc(-c2cc(NCc3cnc(C)cn3)ncn2)c1 | 25.1 µM (active) | – |
| Nc1ccc(N2C(=O)c3ccccc3C2=O)c(Cl)c1 | 15.8 µM (active) | – |
| CC(/C=N\NC(=O)Cn1c(C)nc2ccccc21)=C\c1ccccc1 | inactive | – |
| O=C(c1ccco1)N1CCN(c2cc(=O)n(C3CCCCC3)c(=O)[nH]2)CC1 | inactive | – |
| O=C(c1ccco1)N1CCC2(CC1)CN(c1cccc(-c3ccccc3)c1)C2 | inactive | – |
| CCOC(=O)CSc1cc(C(F)(F)F)nc(-c2ccccn2)n1 | inactive | – |
| Cc1ccc(C(=O)NCCNc2ccc(Cl)cc2[N+](=O)[O-])o1 | 6.31 µM (active) | – |
| CCCNC(=O)OC[C@H]1O[C@@H](CCO/N=C2/[C@H]3O[C@@H]3[C@@H](O)[C@H]3[C@H]2CCn2c(=O)n(-c4ccccc4)c(=O)n23)C=C[C@@H]1Oc1ccc(OC)cc1 | 3.16 µM (active) | – |
| Cc1c(C(=O)NN2CCOCC2)nn(-c2ccc(Cl)cc2Cl)c1-c1ccc(I)cc1 | inactive | – |
| Oc1ccc2ccccc2c1CN(Cc1c(O)ccc2ccccc12)C1CCCCC1 | – | -12% [at 11.4 µM] |
| Cc1ccc2nc(N3CCN(S(=O)(=O)c4ccc5c(c4)OCCO5)CC3)c(C#N)cc2c1 | 6.31 µM (active) | – |
| N/C(=N\OC(=O)Cc1ccc(Cl)cc1)c1cccnc1 | 0.794 µM (active) | – |
| COc1ccc(/C=C(\C#N)C(=O)NCC2CCCO2)cc1OC (configuration not stated) | inactive | – |
| CC1CCN(C(=O)C2CCN(S(=O)(=O)c3cccc4nonc34)CC2)CC1 | inactive | – |
| CC(=O)N(O)CCCCCNC(=O)CCC(=O)N(O)CCCCCNC(=O)CCC(=O)N(O)CCCCCN | inactive | – |
| c1ccc(C2OCC3(CO2)COC(c2ccccc2)OC3)cc1 (configuration not stated) | inactive | – |
| CN(C)c1ncc2nc(-c3ccc(F)cc3)c(=O)n(C)c2n1 | inactive | – |
